A selection: hits, their analogues and other compounds. The true share with any hit is near 19%.
HT1080 IDH1KD tx – HT-1080 IDH1 knockdown cell toxicity (counter line); AID 686971; Potency, µM (highest dose often 46.1 µM), most hits filed as cytotoxic; HT-1080 IDH1 knockdown viability, ATP luminescence, 48 h; 360,000 compounds, 2% hits
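Viability of IDH1-knockdown HT-1080 fibrosarcoma cells was assessed by CellTiter-Glo after 48 h at 37 °C with titrated compound; concentration-effect curves were classified by fit quality and response size.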
DT40 TDP1 CPT – growth inhibition of DT40 Tdp1-/-;hTDP1 cells with camptothecin (screen for TDP1 inhibitors). chicken DT40 Tdp1-/-;hTDP1 cells + 20 nM CPT, ATP luminescence, 48 h. Potency, µM (highest dose often 46.2 µM), hits mostly inhibitors. 420,000 compounds, 12% hits. AID 686979; also: nearly all actives have a fitted effect of over 55% in size
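Chicken DT40 Tdp1-/- cells complemented with human TDP1, 400 cells/well, exposed to compounds plus 20 nM camptothecin for at least 48 h at 37 C; viability read as ATP content by CellTiter-Glo luminescence.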
uPA generation – blocks generation of uPA at the cell surface. cell surface uPA generation assay, qHTS. 330,000 compounds, 0.31% hits. Potency, µM (highest dose often 38.3 µM), actives largely listed as inhibitors; active = well fitted inhibition curve with a large enough effect; inconclusive = small, poorly fitted or top-dose-only effect; inactive = no such curve, though single readings can be large or run the other way; tested in mouse RAW 264.7 cells; also: nearly all actives have a fitted effect of over 55% in size
IL-1B inflam inh – blocks inflammasome-driven IL-1 beta release; THP-1 LPS/ATP IL-1B secretion, AlphaLISA, 16 h; active compounds read low; activity change, % at 57.5 µM; 360,000 compounds, 4.7% hits; AID 743279; in the data active = activity change below about -50%; inconclusive = mostly about -30% to -49%
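Secreted IL-1B measured by AlphaLISA bead assay after 16 h compound exposure of THP-1 cells; compounds (final up to 57.5 uM) added 1 h before LPS (250 ng/mL) and ATP (1.25 mM) stimulation; lower signal means less secretion.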
HT1080NT lethal – kills 2HG-producing HT-1080-NT fibrosarcoma cells | AID 686970 | 360,000 compounds, 1.6% hits | Potency, µM (titrated, usually from 46.1 µM), actives largely listed as cytotoxic | HT-1080-NT fibrosarcoma viability, CellTiter-Glo ATP luminescence, 48 h;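 also: NT is the 2HG producing partner of a matched IDH1 knockdown line; nearly all actives have a fitted effect of over 55% in size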
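Viability by CellTiter-Glo luminescence after 48 h compound exposure at 37C of HT-1080-NT cells (750/well, RPMI, 5% FBS). % activity scaled between DMSO wells and medium-only wells, then curve-fitted and categorized by curve class.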
DT40 TDP1 no CPT – qHTS for Inhibitors of human tyrosyl-DNA phosphodiesterase 1 (TDP1): qHTS in cells in absence of CPT | DT40 Tdp1-/- hTDP1 cells, no CPT, ATP luminescence, 48 h | Potency, µM (doses to about 46.2 µM), hits mostly inhibitors | 420,000 compounds, 15% hits; also: nearly all actives have a fitted effect of over 55% in size
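Growth kinetics read by CellTiter-Glo luminescence after ≥48 hr at 37 °C. Cells: DT40 Tdp1-/- stably carrying human TDP1, 400 per well, compound exposure in the absence of CPT (DMSO vehicle).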
Large screens that a line does not name were inactive. Unless noted, calls follow the shape of the dose curve; as a rule, active = well fitted curve in the direction sought with a large enough effect; inconclusive = small, poorly fitted or top-dose-only effect, or another doubt; inactive = no such curve, though single readings can be large; an effect the other way counts as inactive or inconclusive.

c1ccc(OCc2nnc(-c3ccccc3)o2)cc1	none
Cc1cc2c(cc1C)C(c1ccsc1)CC(=O)N2 (centres undefined)	none
CCOc1cc(C=O)cc(Cl)c1OCC(N)=O	DT40 TDP1 CPT inconclusive, DT40 TDP1 no CPT 18µM
CC(=O)N(CCc1cccc(C)c1)Cc1cc2cc(C)ccc2[nH]c1=O	DT40 TDP1 CPT 15µM, DT40 TDP1 no CPT inconclusive
CCC(N)(C(=O)O)c1ccc(C(=O)O)cc1 (centres undefined)	DT40 TDP1 CPT inconclusive (no result: HT1080 IDH1KD tx, uPA generation, IL-1B inflam inh, HT1080NT lethal)
Cc1ccc(S(=O)(=O)N2CCCCC2)cc1NC(=O)Cn1ncc(Cl)c(Cl)c1=O	HT1080 IDH1KD tx 15µM, DT40 TDP1 CPT 4.6µM, uPA generation inconclusive, IL-1B inflam inh -102, HT1080NT lethal 21µM, DT40 TDP1 no CPT 2.1µM
Cc1cc(C(=O)N(C)C)sc1-c1ccccc1	HT1080NT lethal inconclusive, DT40 TDP1 no CPT inconclusive
Cc1c(NC(=O)c2cc(-n3cnnc3)ccc2Cl)cccc1-c1nc2ccccc2s1	HT1080 IDH1KD tx inconclusive, DT40 TDP1 no CPT inconclusive (no result: uPA generation)
O=C(CSC1=NCCS1)N1N=C(c2cccs2)CC1c1ccc(F)cc1 (centres undefined)	DT40 TDP1 CPT inconclusive, IL-1B inflam inh -65.7, DT40 TDP1 no CPT inconclusive (no result: uPA generation)
CC1Cc2nc(SCC(=O)N3CCN(c4ccccc4)CC3)n(CCc3ccccc3)c(=O)c2S1 (centres undefined)	DT40 TDP1 CPT 18µM, uPA generation inconclusive, DT40 TDP1 no CPT 13µM
O=C(O)c1ccccc1Nc1ccc([N+](=O)[O-])c2nonc12	HT1080 IDH1KD tx inconclusive, DT40 TDP1 no CPT inconclusive
C=CC[C@@H](Cc1ccc(F)cc1)C(=O)OC[C@@H]1CCCN1C(=O)[C@@H](CC=C)CC(=O)N(CCO)Cc1ccccc1	HT1080 IDH1KD tx inconclusive, DT40 TDP1 CPT inconclusive, IL-1B inflam inh inconclusive, HT1080NT lethal inconclusive, DT40 TDP1 no CPT 15µM
Oc1ccc(C[C@@H]2CNCCN2CCC23CC4CC(CC(C4)C2)C3)cc1	HT1080 IDH1KD tx 23µM, DT40 TDP1 CPT 16µM, uPA generation inconclusive, HT1080NT lethal inconclusive, DT40 TDP1 no CPT 13µM
O=C(c1cc(COc2c(F)cccc2F)on1)N1CCN(C2CCCCC2)C(=O)C1	DT40 TDP1 CPT inconclusive, DT40 TDP1 no CPT inconclusive
O=C(Cc1cccc(NC(=O)C2CCN(C(=O)C3CCC3)CC2)c1)Nc1cccc(C(=O)N2CCCC2)c1	none
COCCCNC(=O)C[C@@H]1C[C@@]2(C(=O)OC)CCCCC=C2N(Cc2ccco2)C1=O	none (no result: uPA generation)
Cc1nnnn1/C(=C\c1ccccc1)C(=O)OCC(=O)Nc1cccc(S(=O)(=O)N(C)C)c1	HT1080 IDH1KD tx inconclusive, DT40 TDP1 CPT 10µM, uPA generation 8.9µM, HT1080NT lethal inconclusive, DT40 TDP1 no CPT 7.3µM
CCOC(=O)C1=CCN(S(=O)(=O)c2cccc(Cl)c2)C1c1ccccc1 (centres undefined)	DT40 TDP1 CPT inconclusive, DT40 TDP1 no CPT inconclusive (no result: uPA generation)
C=CCN1CCN(C(=O)c2cc3c(s2)CCC(CC)C3)CC1 (centres undefined)	DT40 TDP1 CPT inconclusive, DT40 TDP1 no CPT 16µM
COc1cc(N)c(NC(=O)/C=C/c2nc3cc(OC)c(OC)cc3[nH]2)cc1OC	none (no result: HT1080 IDH1KD tx, uPA generation, IL-1B inflam inh, HT1080NT lethal)
N#Cc1c(NC(=O)CSc2nc(N)cc(=O)[nH]2)sc2c1CCCC2	DT40 TDP1 CPT inconclusive, DT40 TDP1 no CPT 23µM
Oc1ccc2ccccc2c1/C=N/n1cnnc1	none
C[C@@H]1CN([C@H](C)CO)C(=O)CCCn2nncc2CO[C@H]1CN(C)Cc1ccccc1C(F)(F)F	DT40 TDP1 CPT 15µM, DT40 TDP1 no CPT 21µM (no result: uPA generation)
Cc1ccc(CNc2nc(-c3ccco3)nn2C(=O)c2ccccc2[N+](=O)[O-])cc1	DT40 TDP1 CPT inconclusive, DT40 TDP1 no CPT 18µM (no result: HT1080 IDH1KD tx, uPA generation, IL-1B inflam inh, HT1080NT lethal)
COc1ccc(CNC(=O)c2ccc(SC)cc2OC)cc1	none
C[C@@H]1CN([C@H](C)CO)C(=O)c2cc(C#Cc3ccccc3F)cnc2O[C@@H]1CN(C)S(=O)(=O)c1ccccc1F	none (no result: uPA generation)
CCCOC(=O)c1ccc(NC(=O)Cn2nnc3sc4c(c3c2=O)CCC(C(C)(C)C)C4)cc1 (centres undefined)	DT40 TDP1 CPT 18µM, DT40 TDP1 no CPT 8.2µM (no result: HT1080 IDH1KD tx, uPA generation, IL-1B inflam inh, HT1080NT lethal)
CC1(OC(=O)C2CCCC2)C(=O)C=C2C=C(c3ccsc3)N(CC3CC3)C=C2C1=O (centres undefined)	DT40 TDP1 no CPT inconclusive
CC(C)(O)c1[nH]c2cc(C(F)(F)F)ccc2c1C(C)(C)O	DT40 TDP1 CPT inconclusive
C#Cc1ccc([C@H]2C=C(C(=O)N3CCN(Cc4ccccc4)CC3)O[C@@H](OCC)[C@@H]2CCCO)cc1	DT40 TDP1 CPT inconclusive, DT40 TDP1 no CPT inconclusive
C=CCNc1oc(Cc2cccc3ccccc23)nc1C#N	none
COc1ccc(/C=C(/NC(=O)c2ccccc2)C(=O)N2CCOCC2)cc1OC	IL-1B inflam inh -67
COc1cccc(Cn2c(=O)c(-c3cccc(C#N)c3)nc3cnc(N4CCOCC4)nc32)c1	none (no result: HT1080 IDH1KD tx, uPA generation, IL-1B inflam inh, HT1080NT lethal)
CCC(O)C1CCN(C(=O)c2ccc(OC3CCN(Cc4ccccn4)CC3)cc2)CC1 (centres undefined)	uPA generation inconclusive
COc1cccc(Nc2ncc3nc(C)c(=O)n(Cc4cccs4)c3n2)c1	none (no result: HT1080 IDH1KD tx, uPA generation, IL-1B inflam inh, HT1080NT lethal)
CCCCOC(=O)c1ccc(NC(=O)c2ccccc2OC)cc1	DT40 TDP1 CPT 21µM, DT40 TDP1 no CPT inconclusive
COC(=O)c1ccc(Cl)cc1NC(=O)N1CC=C(c2c[nH]c3ccccc23)CC1	DT40 TDP1 CPT 15µM, DT40 TDP1 no CPT inconclusive (no result: HT1080 IDH1KD tx, uPA generation, IL-1B inflam inh, HT1080NT lethal)

Assay outcomes from PubChem BioAssay.
